The supplement of paper PMC7801607

Assays:
[1] = system: CHO; test: % viability of CHO cells (MTT); higher = less toxic; conditions: 48 h
Summary of the method: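 For 48 h, attached CHO cells (10^6 cells/well, 200 µL, seeded the night before) were kept in fresh medium carrying compound at 2 or 20 µM. A colorimetric tetrazolium (MTT) assay then gave survival as percent viability versus untreated cells.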

[2] = system: HepG2-A16-CD81; test: % inhibition of HepG2 viability (CellTiter-Glo); higher = more toxic; conditions: 5 µM
[3] = system: Plasmodium falciparum NF54 stage IV/V gametocytes; test: % inhibition of gametocyte viability (PrestoBlue); higher = more inhibition; conditions: 48 h
Summary of the method: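 Stage IV/V NF54 gametocytes at 2% gametocytaemia and 5% haematocrit (100 µL/well) were treated with compound at 1 or 5 µM and incubated for 48 h at 37 °C under stationary, hypoxic conditions. PrestoBlue (10 µL) was then added for 2 h, and fluorescence at 612 nm was read on 70 µL of transferred supernatant. Percent inhibition of gametocyte viability was normalised to vehicle and kill controls within one run.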

[4] = system: Plasmodium falciparum NF54 asexual blood stage; test: % inhibition of asexual blood stage proliferation (pLDH); higher = more inhibition; conditions: 72 h
Summary of the method: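 Plasmodium falciparum NF54 ring-stage cultures (1% haematocrit, 2% parasitaemia) were incubated with compound at 2 or 20 µM for 72 h at 37 °C under 4% CO2, 3% O2 and 93% N2. Survival was read at 620 nm with the parasite lactate dehydrogenase assay. Results were reported as percent inhibition of asexual proliferation relative to controls.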

[5] = system: Plasmodium falciparum NF54 stage IV/V gametocytes; test: % inhibition of gametocyte viability (ATP bioluminescence); higher = more inhibition; conditions: 24 h
Summary of the method: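 Stage IV/V NF54 gametocytes from density gradients (30,000 per well, 96-well plates) were incubated with compound at 1 or 5 µM for 24 h at 37 °C. A single run supplied percent inhibition of gametocyte viability, based on ATP measured with Promega BacTiter Glo and normalised to control wells.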

[6] = system: Plasmodium falciparum NF54 stage IV/V gametocytes; test: % inhibition of gametocyte viability (luciferase reporter); higher = more inhibition; conditions: 48 h
Summary of the method: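 Percent inhibition came from luminescence and was normalised to controls in a single run. Gametocytes (stage IV/V, NF54-Pfs16-GFP-Luc line, 2% gametocytaemia, 2% haematocrit) were treated with compound at 1 or 5 µM and incubated for 48 h at 37 °C without agitation under hypoxia. Readings used 30 µL lysate with 30 µL Promega luciferin substrate on a GloMax-Multi+ reader, integrating for 10 s.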

[7] = system: Plasmodium berghei ANKA liver stage in HepG2-A16-CD81; test: % inhibition of liver stage parasite viability (luciferase); higher = more inhibition; conditions: 5 µM; 48 h
Method: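 Single-concentration screen of the MMV Pandemic Response Box. P. falciparum NF54 asexual blood stages: pLDH assay, 72 h at 37 °C, 2 and 20 µM, n=2. Stage IV/V gametocytes (NF54): luciferase reporter (NF54-Pfs16-GFP-Luc, 48 h), ATP bioluminescence (24 h) and PrestoBlue (48 h) at 1 and 5 µM, n=1. P. berghei liver stage (luciferase in HepG2-A16-CD81, 48 h post infection) at 5 µM, n=4. All normalised to DMSO and kill controls as % inhibition.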
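Wherever % inhibition of HepG2 viability (CellTiter-Glo) is given: HepG2-A16-CD81 hepatoma cells plated as in the liver-stage assay but without sporozoites, with DMSO wells as negative and 25 µM puromycin as positive control.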

Structure (SMILES)	% viability of CHO cells ([1]; 2 µM)	% viability of CHO cells ([1]; 20 µM)	% inhibition of HepG2 viability [2]	% inhibition of gametocyte viability ([3]; 1 µM)	% inhibition of gametocyte viability ([3]; 5 µM)	% inhibition of asexual blood stage proliferation ([4]; 2 µM)	% inhibition of asexual blood stage proliferation ([4]; 20 µM)	% inhibition of gametocyte viability ([5]; 1 µM)	% inhibition of gametocyte viability ([5]; 5 µM)	% inhibition of gametocyte viability ([6]; 1 µM)	% inhibition of gametocyte viability ([6]; 5 µM)	% inhibition of liver stage parasite viability [7]
O=C(NN1C(=O)[C@@H]2C3C=CC([C@H]4C[C@@H]34)[C@@H]2C1=O)c1ccc(C(F)(F)F)cc1	97.4%	120%	-2.51%	< 0%	< 0%	4.37%	23%	1.06%	< 0%	< 0%	4.75%	26.8%
COc1cc(C)c2c(Oc3cccc(C(F)(F)F)c3)c(OC)cc(NC(C)CCCN)c2n1 (stereo not drawn)	95.6%	-0.735%	3.86%	47.9%	71.7%	56.5%	92.1%	< 0%	70%	< 0%	79.6%	38.2%
Cc1nc2ccc(Oc3ccccc3)cc2c2c1CCN2CCc1ccccc1	77.5%	-1.21%	2.52%	1.5%	60%	75.9%	110%	20.1%	93.2%	33%	63.3%	27%
O=P(O)(O)C(CCCc1cccc(Oc2ccccc2)c1)S(=O)(=O)O (stereo not drawn)	113%	109%	-5.33%	12.4%	30.6%	34.7%	69.9%	< 0%	< 0%	< 0%	3%	9.62%
Nc1nc(O)ncc1F	118%	21.7%	0.135%	3.77%	< 0%	-11%	-2.89%	< 0%	< 0%	< 0%	< 0%	7.9%
CCNC(=O)Nc1cn2c(-c3ncc(CC)cn3)cc(-c3cccnc3)cc2n1	91.8%	58.4%	0.015%	19.9%	36.7%	46%	88.1%	7.29%	24.5%	1.08%	6.06%	4.97%
Cc1cccc(CC(=O)N[C@H]2CCOC2=O)c1	95.4%	98.6%	5.04%	< 0%	21.6%	35.3%	53.6%	< 0%	< 0%	< 0%	5.44%	4.19%
CC(C)(C)c1ccc(OCCn2nc(C(=O)O)c3ccccc3c2=O)cc1	100%	104%	1.37%	< 0%	< 0%	4.78%	19.9%	< 0%	< 0%	< 0%	< 0%	3.4%
CCc1nc(N)nc(N)c1C#CCc1ccccc1	105%	92.5%	5.43%	1.8%	< 0%	66%	97.2%	< 0%	< 0%	5.41%	< 0%	76.9%
COc1ccc(C[C@@H](C)[C@@H](C)Cc2ccc(OC)c(OC)c2)cc1OC	81.9%	77.7%	5.15%	10.5%	23.6%	13.7%	63%	< 0%	< 0%	< 0%	< 0%	4.88%
C[C@@H](O)[C@H](N)C(=O)NS(=O)(=O)c1cccc(-c2ccc3[nH]ncc3c2)c1	85.2%	96%	-0.0475%	35.8%	19.7%	-13.1%	32%	< 0%	< 0%	< 0%	6.84%	31.2%
CCN(CC)CCCC(C)Nc1ccnc2cc(Cl)ccc12 (stereo not drawn)	95.9%	76.9%	8.97%	16.9%	6%	85.8%	99.8%	< 0%	< 0%	29.7%	5.51%	14.3%
COc1ccc(-n2cnc3cc(NCc4ccco4)ccc32)cc1	93.6%	94.6%	1.83%	< 0%	< 0%	29.7%	44.9%	2.7%	< 0%	< 0%	< 0%	-16.1%
c1cnc(NCc2ccc(CNc3ncccn3)cc2)nc1	85.1%	77.7%	-9.29%	9.96%	14.8%	13.7%	35.1%	< 0%	< 0%	3.69%	< 0%	25.6%
COc1cc2c(O)c3c(c(-c4ccc5c(c4)OCO5)c2cc1OC)C(=O)OC3	98%	86.4%	58.9%	13%	17.7%	44.2%	99.9%	< 0%	< 0%	< 0%	< 0%	58.4%
O=C(Nc1ccccc1C(=O)O)c1cccc(Oc2ccccc2)c1	113%	61%	6.41%	37.4%	5.84%	-5.74%	-12.5%	< 0%	< 0%	< 0%	< 0%	-3.28%
O=C1NC(=S)N/C1=C\c1cc(Br)cc(Br)c1O	91.8%	63.5%	-2.5%	1.86%	< 0%	10.8%	17.1%	< 0%	< 0%	< 0%	< 0%	-2.17%
FC(F)(F)Oc1ccc(Nc2ccc3cccc(Cl)c3n2)cc1	101%	86.1%	0.506%	16.2%	< 0%	31%	98%	4.02%	< 0%	< 0%	< 0%	18%
O=C(O)[C@H]1C2CCC(CC2)[C@@H]1Nc1nc(-c2c[nH]c3ncc(F)cc23)ncc1F	91.6%	97.8%	-9.1%	< 0%	< 0%	11.9%	55.2%	0.663%	2.93%	< 0%	< 0%	34%
O=C(NC(=O)N1CCCc2ccccc21)c1ccc(Cl)cc1Cl	95.4%	99.1%	-0.619%	0.538%	13.4%	1.37%	-6.87%	< 0%	< 0%	< 0%	< 0%	36.8%

Structure (SMILES)	% viability of CHO cells ([1]; 2 µM)	% viability of CHO cells ([1]; 20 µM)	% inhibition of HepG2 viability [2]	% inhibition of gametocyte viability ([3]; 1 µM)	% inhibition of gametocyte viability ([3]; 5 µM)	% inhibition of asexual blood stage proliferation ([4]; 2 µM)	% inhibition of asexual blood stage proliferation ([4]; 20 µM)	% inhibition of gametocyte viability ([5]; 1 µM)	% inhibition of gametocyte viability ([5]; 5 µM)	% inhibition of gametocyte viability ([6]; 1 µM)	% inhibition of gametocyte viability ([6]; 5 µM)	% inhibition of liver stage parasite viability [7]
COc1ccc(NC(=O)CC2Sc3ncnn3C2=O)cc1 (stereo not drawn)	99.9%	-0.591%	10.8%	< 0%	2.6%	29.9%	26.3%	0.572%	16.9%	< 0%	15.3%	34.5%
CCOc1ccc(/C=N/NC(=O)C2CC2c2ccc(C(C)(C)C)cc2)cc1OCC (stereo not drawn)	96.4%	63.6%	-8.74%	< 0%	1.6%	18.7%	37.8%	< 0%	< 0%	17.9%	< 0%	11.3%
CCCCc1ccc(S(=O)(=O)Nc2cc(C)on2)cc1	106%	124%	15.2%	18%	10.4%	84.8%	64.2%	2.13%	< 0%	< 0%	< 0%	40.7%
CCOc1noc2cc(OCCC3CCN(c4ccc(C)nn4)CC3)ccc12	66.5%	58%	1.58%	16.1%	23.3%	84.1%	70.5%	6.06%	0.657%	6.47%	5.12%	27.3%
N#Cc1cc([N+](=O)[O-])ccc1Oc1ccccc1Cl	104%	84.9%	-4.08%	55%	53.9%	-2.85%	84.9%	< 0%	< 0%	< 0%	< 0%	12.4%
Cc1ccc(Oc2ccccc2-c2csc(NC3=NCCCN3)n2)c(C)c1	104%	112%	13%	< 0%	< 0%	11.5%	88.7%	< 0%	< 0%	< 0%	< 0%	57.6%
O=C(NC(=O)N1CCCc2ccccc21)c1cccc(Cl)c1	99.8%	116%	1.03%	< 0%	< 0%	-12.6%	10.3%	< 0%	< 0%	< 0%	< 0%	11.4%
O=C(c1nc2c(C(F)(F)F)cc(C3CC3)cn2c1Cl)N1CCN([C@H]2CC[C@H](O)CC2)C(=O)C1	100%	116%	0.895%	28.7%	6.18%	14.7%	46.1%	10.1%	1.45%	3.76%	< 0%	16.9%
CCCCc1ccc(-c2cc(C(=O)O)cc(-c3ccc(Cl)cc3)n2)cc1	93.4%	108%	14.4%	9.55%	12.3%	43%	102%	< 0%	< 0%	0.176%	8.67%	40%
COc1cc(NS(=O)(=O)c2ccc(C)cc2)c2ncccc2c1	118%	94.1%	-7.96%	< 0%	0.605%	45.4%	75.7%	1.27%	62.2%	3.47%	1.7%	48.9%
CN(C/C=C/C#CC(C)(C)C)Cc1cccc2ccccc12	101%	117%	-4.35%	< 0%	< 0%	-1.71%	61.2%	< 0%	< 0%	< 0%	< 0%	29.1%
COc1cccc(N2CCN(C3=Nc4c(F)cccc4[C@H](CC(=O)O)N3c3cc(C(F)(F)F)ccc3OC)CC2)c1	90.8%	116%	5.59%	11.1%	1.05%	22.9%	84.4%	< 0%	< 0%	< 0%	6.89%	21.2%
CC(=O)N[C@H](C)C(=O)N[C@H](Cc1ccccc1)C(=O)O	91.7%	87.7%	8.11%	< 0%	-0.199%	24.6%	81.8%	< 0%	< 0%	17.2%	< 0%	0.6%
O=C1NC(=O)C(Br)=C1Br	118%	103%	5.44%	13.6%	< 0%	42.2%	102%	0.158%	< 0%	< 0%	11.4%	35.8%
O=C(Nc1nnc(-c2ccc(Cl)cc2)o1)c1nc2ccccc2s1	111%	92.6%	0.777%	6.81%	13.9%	73.6%	91.4%	1.06%	< 0%	1.1%	< 0%	11%
CC(=O)Nc1cc(NS(=O)(=O)c2ccc(Cl)cc2)cc2c(Cl)n[nH]c12	108%	81.2%	2.74%	21.4%	50%	20.6%	75%	6.24%	3.03%	< 0%	< 0%	11.8%
CCOC(=O)/C=C/[C@H](C[C@@H]1CCNC1=O)NC(=O)[C@@H](CC(=O)[C@@H](NC(=O)c1cc(C)on1)C(C)C)Cc1ccc(F)cc1	124%	129%	2.38%	27.5%	17.3%	16.3%	53.7%	4.33%	< 0%	1.29%	10.2%	-3.33%
OCCCCn1cnc2c(O)nc(NCc3ccc(Cl)c(Cl)c3)nc21	95.4%	106%	5.96%	< 0%	< 0%	18.9%	91.1%	< 0%	< 0%	< 0%	< 0%	7.89%
O=c1cc(OCc2ccccc2)ccn1Cc1ccccc1	82.6%	98.7%	-3.88%	14.1%	6.4%	6.62%	51.5%	< 0%	< 0%	< 0%	< 0%	20.3%
